Assay outcomes as filed in PubChem.
Hits are enriched below; roughly 4.2% of the tested compounds scored in any of these assays.
hcDAF12 agonist: activators of H. contortus DAF-12 nuclear receptor. HEK293 hcDAF-12 lit1-tk-luc reporter, luminescence; 0% DMSO, 100% Δ7-dafachronic acid. activation, % at 6.8 µM. 1.4% of 370,000 active;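 active means activation above the mean of all tested compounds plus 3 SD, cut at about 5.5% in these data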;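 further: 100% = response to 3 µM Δ7-dafachronic acid high control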
hgDAF12 agonist: agonists of H. glycines DAF-12 nuclear receptor; HEK293 GAL4-hgDAF12 UAS-luciferase reporter, agonist luminescence; normalized to butyrate control; activation, % at 6.8 µM; 1.8% of 370,000 active; AID 687014;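 active means activation above a cutoff set at the mean of all screened compounds plus 3 SD, cut at about 10% in these data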;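 further: 0% = DMSO wells and 100% = sodium butyrate wells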
DAX1 StAR inh: blocks DAX1 repression of SF-1 activated StAR promoter; HEK293T StAR-luciferase reporter, SF-1/DAX-1 repression relief; inhibition, % at 6.8 µM; 1.1% of 370,000 active; AID 652010;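 active means inhibition above the mean over all tested compounds plus 3 SD, cut at about 3.6% in these data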;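 further: 0% = DAX-1 cells with DMSO and 100% = cells lacking DAX-1 with DMSO; higher inhibition means more luminescence from relief of DAX-1 repression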
Wnt act: activators of Wnt/beta-catenin signaling. AID 743398. activation, % at 9.35 µM. 1.2% of 300,000 active. Wnt/beta-catenin reporter cell assay, activator, plate reader; in the data active means activation above about 30%, passing the limit was not always enough; inconclusive means no clear call, values can overlap the other calls;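 further: 0% = neutral control wells and 100% = positive control wells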
esBAF inh: SWI/SNF esBAF complex inhibition; mouse ES cells, Bmi1-luciferase knock-in reporter, 24 h; 100% = twice the neutral-well signal; reporter increase, % at 12.5 µM; 2% of 350,000 active; AID 602393; in the data active means activation above about 40%; inconclusive means no clear call, values can overlap the other calls;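 further: 0% = median of the plate's neutral control wells and 100% = double that signal; a rise in the Bmi1 reporter signal indicates esBAF inhibition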
ssDAF12 agonist: activators of S. stercoralis DAF-12 nuclear receptor; HEK293 ssDAF-12/GRIP1 lit1-tk-luc reporter, luminescence; % of 3 µM dafachronic acid response; activation, % at 6.8 µM; 1% of 370,000 active;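 active means activation above the mean over all tested compounds plus 3 SD, cut at about 0.9% in these data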;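 further: 0% = DMSO-only wells and 100% = 3 µM delta7-dafachronic acid wells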
DAX1 inh confirm: NR0B1 (human) inhibition, confirmation. shares compounds with DAX1 StAR inh. HEK293T StAR-promoter luciferase reporter, SF-1/DAX-1 repression. inhibition, % at 6.8 µM. 87% of 2,400 active;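 active means inhibition above the average of every tested compound plus 3 SD, cut at about 3.8% in these data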;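 further: 0% = DAX-1 cells with DMSO and 100% = no DAX-1 control cells with DMSO; active compounds raise luminescence by relieving repression of the StAR reporter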
SF1 mutant ctr: counter-screen for DAX1 inhibitors: nonselective inhibitors with SF-1 AF2 mutant. shares compounds with DAX1 StAR inh. HEK293 StAR-luciferase, luminescence. inhibition, % at 6.8 µM. 78% of 2,400 active;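 active means inhibition above the mean of all tested compounds plus 3 SD, cut at about 3% in these data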;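 further: 0% = DAX-1 transfected cells with DMSO and 100% = cells without DAX-1 with DMSO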
LXR ag: LXR-beta agonism as hcDAF-12 counter-screen | shares compounds with hcDAF12 agonist | 3,400 tested, under 10 active | HEK293 Gal4-LXR tk-luc reporter, luminescence, 24 h; normalized: DMSO 0%, positive control 100% | activation, % at 6.8 µM;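 active means mean percent activation of the reporter above a cutoff set as the average over tested compounds plus their standard deviation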
Target sequence (P55055 whole entry, looked up, the tested form may be a part): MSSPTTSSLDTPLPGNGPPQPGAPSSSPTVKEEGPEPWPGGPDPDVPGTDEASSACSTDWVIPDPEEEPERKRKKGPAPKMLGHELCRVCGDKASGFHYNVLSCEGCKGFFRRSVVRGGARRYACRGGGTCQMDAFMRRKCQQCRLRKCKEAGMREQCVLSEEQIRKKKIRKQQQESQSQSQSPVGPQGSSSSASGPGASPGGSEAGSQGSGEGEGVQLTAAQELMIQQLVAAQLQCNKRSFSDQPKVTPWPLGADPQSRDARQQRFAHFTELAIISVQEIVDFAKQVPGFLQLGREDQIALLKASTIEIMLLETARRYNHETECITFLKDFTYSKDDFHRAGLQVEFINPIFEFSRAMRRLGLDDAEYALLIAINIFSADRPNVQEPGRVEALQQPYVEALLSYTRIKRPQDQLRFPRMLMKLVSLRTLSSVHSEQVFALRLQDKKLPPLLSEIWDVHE
hcDAF12 ag: confirmation of H. contortus DAF-12 agonists; AID 743032; shares compounds with hcDAF12 agonist; HEK293 hcDAF-12 lit1-tk-luc reporter, luminescence; % of Δ7-dafachronic acid response; 61% of 3,400 active; activation, % at 6.8 µM;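 active means mean activation across triplicate tests above the threshold derived from the earlier primary screen, cut at about 5.5% in these data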;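 further: 0% = DMSO only wells and 100% = 3 µM Δ7-dafachronic acid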
hgDAF12 ag: hgDAF-12 agonism, confirmation assay; shares compounds with hgDAF12 agonist; HEK293 GAL4-hgDAF12 luciferase reporter, agonist mode; percent of butyrate response; activation, % at 6.8 µM; 80% of 3,300 active; AID 743050;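 active means mean activation over triplicate wells above the hit cutoff derived from the earlier primary screen, cut at about 11% in these data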;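 further: 0% = DMSO low control and 100% = 2 mM sodium butyrate high control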
LXRb DAF12 ctr: activates human LXR-beta, counter-screen for DAF-12 agonists | shares compounds with hgDAF12 agonist | HEK293 Gal4-LXR luciferase reporter, 24 h | activation, % at 6.8 µM | 3,300 tested, under 10 active;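 active means mean activation of the triplicate above a set limit carried over from the primary screen, none filed active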
* hit, by the source's call; ? = inconclusive; . = not tested or not shown.

SMILES	hcDAF12 agonist	hgDAF12 agonist	DAX1 StAR inh	Wnt act	esBAF inh	ssDAF12 agonist	DAX1 inh confirm	SF1 mutant ctr	LXR ag	hcDAF12 ag	hgDAF12 ag	LXRb DAF12 ctr
C[C@@H]1CN([C@@H](C)CO)C(=O)c2cc(C#Cc3ccccn3)cnc2O[C@@H]1CN(C)Cc1ccncc1	.	.	.	.	0	.	.	.	.	.	.	.
Cc1cc(C(=O)Nc2cccc3c2O[C@H](CN(C)S(=O)(=O)c2ccc(F)cc2)[C@H](C)CN([C@@H](C)CO)C3=O)n(C)n1	.	.	.	.	-6	.	.	.	.	.	.	.
Cc1cccc(NC(=O)c2cnc3ccccn3c2=O)c1	8.8*	22*	7.7*	21	-54	1	11*	4.4*	2	6.1*	17*	1
C(=NOCc1ccccc1)c1ccccn1	2	17*	6.0*	16	22	0	6.1*	2.9*	.	.	14*	1
O=c1c2cc(-c3ccccc3)sc2nc2n1CCC2	4	20*	5.4*	60*	.	0	15*	7.7*	.	.	18*	1
COCC(=O)Nc1ccc2c(c1)C(=O)N(C)[C@H]1CC[C@@H](CC(=O)NCCc3ccncc3)O[C@@H]1CO2	.	.	.	.	-11	.	.	.	.	.	.	.
C/C(=N/NC(=O)c1ccoc1C)c1cccc(NC(=O)C(F)(F)F)c1	3	15*	6.0*	.	32	1	6.3*	2	.	.	6	0
Cc1cc(=O)n2c(-c3ccccc3C)n[nH]c2n1	-1	-1	0	-1	12	-1	.	.	.	.	.	.
Cc1nc2sc(-c3ccccc3)cc2c(=O)n1N	6.7*	17*	4.7*	-2	-73	0	4.6*	1	1	4	5	1
CC1CCC(NC(=O)c2cc3c(s2)CCCC3)CC1 (stereo unspecified)	2	14*	6.1*	?	?	0	6.7*	4.5*	.	.	12*	0
COc1ccccc1Nc1nc(-c2sc(N)nc2C)cs1	2	1	0	2	5	-1	.	.	.	.	.	.
COc1ccc(NC(=O)Nc2ccc3c(c2)[C@H]2C[C@H](CC(=O)NCc4ccncc4)O[C@@H](CO)[C@H]2O3)cc1	.	.	.	.	4	.	.	.	.	.	.	.
COc1ccccc1CNC(=O)C[C@@H]1CC[C@@H](NC(=O)CN(C)C)[C@H](CO)O1	.	.	.	.	0	.	.	.	.	.	.	.
C/C(Cc1ccccc1)=N\NC(=O)c1ccc(F)cc1	1	4	0	1	33	1	.	.	.	.	.	.
CCCNC(=O)C[C@@H]1C[C@H]2c3cc(NC(=O)Nc4ccccc4)ccc3O[C@H]2[C@H](CO)O1	.	.	.	.	7	.	.	.	.	.	.	.
O=C(Nc1cccc(F)c1)c1ccc(-n2cncn2)c2ccoc12	9.4*	17*	9.0*	1	-13	0	16*	5.4*	2	9.5*	17*	1
O=C(NNC(=S)Nc1ccccc1Cl)c1ccccc1	3	14*	15*	24	71*	1	12*	8.2*	.	.	18*	1
CC1CCN(c2ccc(NC(=O)c3ccc(Br)o3)cc2)CC1	4	20*	14*	?	56*	0	11*	9.6*	.	.	18*	1
Cc1cc(O)ccc1Nc1nc(-c2cccs2)cs1	5	17*	5.5*	-1	.	1.0*	9.3*	4.7*	.	.	21*	1
COc1ccc(-c2ccccc2C2=CC(=O)CC(C)(C)C2=O)cc1	-1	2	0	-2	-18	0	.	.	.	.	.	.
CC(C)CC(=O)Nc1ccc(-c2nc3ccccc3c(=O)o2)cc1	-2	-2	0	-10	.	-1	.	.	.	.	.	.
COc1nc(C)ccc1-c1noc(-c2ccco2)n1	7.8*	15*	5.0*	-3	-26	1	12*	5.4*	2	6.6*	15*	1
COc1ccc(NC(=O)c2ccc3c(c2)N(C)CCS3)cc1	5	24*	7.3*	53*	85*	1	12*	7.5*	.	.	19*	1
CN1C(=O)c2cc(NC(=O)c3ccccc3Cl)ccc2OC[C@H]2O[C@@H](CC(=O)O)CC[C@H]21	.	.	.	.	-3	.	.	.	.	.	.	.
Fc1ccccc1CSc1ncnc2c1ncn2C1CCCCO1 (stereo unspecified)	5	14*	6.1*	48*	38	0	8.6*	5.0*	.	.	13*	1
SMILES	hcDAF12 agonist	hgDAF12 agonist	DAX1 StAR inh	Wnt act	esBAF inh	ssDAF12 agonist	DAX1 inh confirm	SF1 mutant ctr	LXR ag	hcDAF12 ag	hgDAF12 ag	LXRb DAF12 ctr
O=C(Nc1nsc(-c2ccccc2)n1)c1cccs1	3	15*	4.5*	.	.	1	7.9*	4.5*	.	.	16*	1
Cc1cc(C)n2nc(-c3ccc(F)cc3)cc2n1	9.5*	18*	6.6*	2	54*	2.9*	13*	8.5*	1	12*	18*	1
C/C(=N/NC(=O)c1ccc(C)s1)c1cccc(NC(=O)c2ccoc2C)c1	-1	4	1	11	10	-1	.	.	.	.	.	.
CCC(=O)N1C[C@@H]2[C@H](c3ccccc31)[C@H](CO)N2CC1CCCC1	.	.	.	.	-7	.	.	.	.	.	.	.
COc1ccccc1-c1cn(CC[C@@H]2CC[C@H](NC(=O)C3CC3)[C@@H](CO)O2)nn1	.	.	.	.	2	.	.	.	.	.	.	.
Cc1ccc(-c2nc3ccc([N+](=O)[O-])cc3[nH]2)cc1	7.1*	18*	9.2*	19	.	0	14*	6.7*	1	7.1*	18*	1
Cc1ccc(C(=O)N2CCN(c3ccc(NC(=O)c4cccnc4Cl)cc3)CC2)cc1	-3	-1	-1	5	3	-1	.	.	.	.	.	.
